{"source": "the supplement of paper PMC11001985", "data": [{"compound": "C#CCNC(=O)CCSSCCC(=O)NCCc1ccc(C=O)c(C=O)c1", "test": "lysine labeling ratio R10:1 (500 µM / 50 µM probe), SILAC-ABPP in living cells; higher = lower intrinsic lysine reactivity toward the probe, active = 2 or less", "conditions": "HeLa; probe concentrations 500 vs 50 µM", "how_it_was_run": "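Forward and reverse SILAC label swaps were used with living light and heavy HeLa cells in PBS at room temperature, which were given an alkyne-tagged, disulfide-linked lysine probe at 50 µM or 500 µM. R is the per-lysine filtered median high-probe/low-probe MS1 peptide ratio, with the median then taken across both swap directions. Values are limited to 20.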", "values": [{"target": "L1CAM (lysine site: K531) (UniProt P32004)", "sequence (P32004 whole entry)": "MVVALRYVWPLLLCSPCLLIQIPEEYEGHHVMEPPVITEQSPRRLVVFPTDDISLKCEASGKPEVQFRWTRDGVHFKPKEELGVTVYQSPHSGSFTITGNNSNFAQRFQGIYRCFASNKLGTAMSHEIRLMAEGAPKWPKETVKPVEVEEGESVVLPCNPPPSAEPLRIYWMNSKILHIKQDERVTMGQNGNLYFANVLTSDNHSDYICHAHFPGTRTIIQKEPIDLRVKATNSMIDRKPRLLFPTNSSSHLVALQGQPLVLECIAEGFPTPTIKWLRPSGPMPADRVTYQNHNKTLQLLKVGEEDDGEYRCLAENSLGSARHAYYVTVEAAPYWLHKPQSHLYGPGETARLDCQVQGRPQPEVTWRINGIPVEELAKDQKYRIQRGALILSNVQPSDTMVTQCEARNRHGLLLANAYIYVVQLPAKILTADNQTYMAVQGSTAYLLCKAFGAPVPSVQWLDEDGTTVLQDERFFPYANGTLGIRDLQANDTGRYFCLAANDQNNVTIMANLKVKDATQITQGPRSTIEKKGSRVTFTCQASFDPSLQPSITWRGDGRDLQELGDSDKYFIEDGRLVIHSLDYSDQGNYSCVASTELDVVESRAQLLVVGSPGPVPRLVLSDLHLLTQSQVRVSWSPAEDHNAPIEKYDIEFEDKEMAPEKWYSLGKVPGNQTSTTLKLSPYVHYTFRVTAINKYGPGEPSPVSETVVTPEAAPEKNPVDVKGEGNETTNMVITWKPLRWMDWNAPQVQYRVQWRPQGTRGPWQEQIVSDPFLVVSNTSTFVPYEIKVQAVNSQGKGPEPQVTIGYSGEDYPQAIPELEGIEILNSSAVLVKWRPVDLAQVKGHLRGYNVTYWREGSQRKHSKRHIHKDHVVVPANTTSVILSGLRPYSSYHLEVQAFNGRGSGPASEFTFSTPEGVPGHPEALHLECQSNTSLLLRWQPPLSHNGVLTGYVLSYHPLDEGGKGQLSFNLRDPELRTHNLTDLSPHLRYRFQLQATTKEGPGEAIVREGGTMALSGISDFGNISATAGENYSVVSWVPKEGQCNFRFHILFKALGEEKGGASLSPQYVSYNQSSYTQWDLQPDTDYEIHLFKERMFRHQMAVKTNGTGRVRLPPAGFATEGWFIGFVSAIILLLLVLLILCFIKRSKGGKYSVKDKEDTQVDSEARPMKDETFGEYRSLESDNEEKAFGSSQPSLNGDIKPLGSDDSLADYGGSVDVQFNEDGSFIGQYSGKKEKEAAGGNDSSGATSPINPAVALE", "lysine labeling ratio R10:1": "7.51 (inactive)"}, {"target": "UniProt P21589 (lysine site: K326)", "lysine labeling ratio R10:1": "1.17 (active)"}, {"target": "NUMA1 (lysine site: K284) (UniProt Q14980)", "lysine labeling ratio R10:1": "2 (active)"}, {"target": "FN1 (lysine site: K249) (UniProt P02751)", "lysine labeling ratio R10:1": "2.7 (inactive)"}, {"target": "ITGB1 (lysine site: K134) (UniProt P05556)", "sequence (P05556 whole entry)": "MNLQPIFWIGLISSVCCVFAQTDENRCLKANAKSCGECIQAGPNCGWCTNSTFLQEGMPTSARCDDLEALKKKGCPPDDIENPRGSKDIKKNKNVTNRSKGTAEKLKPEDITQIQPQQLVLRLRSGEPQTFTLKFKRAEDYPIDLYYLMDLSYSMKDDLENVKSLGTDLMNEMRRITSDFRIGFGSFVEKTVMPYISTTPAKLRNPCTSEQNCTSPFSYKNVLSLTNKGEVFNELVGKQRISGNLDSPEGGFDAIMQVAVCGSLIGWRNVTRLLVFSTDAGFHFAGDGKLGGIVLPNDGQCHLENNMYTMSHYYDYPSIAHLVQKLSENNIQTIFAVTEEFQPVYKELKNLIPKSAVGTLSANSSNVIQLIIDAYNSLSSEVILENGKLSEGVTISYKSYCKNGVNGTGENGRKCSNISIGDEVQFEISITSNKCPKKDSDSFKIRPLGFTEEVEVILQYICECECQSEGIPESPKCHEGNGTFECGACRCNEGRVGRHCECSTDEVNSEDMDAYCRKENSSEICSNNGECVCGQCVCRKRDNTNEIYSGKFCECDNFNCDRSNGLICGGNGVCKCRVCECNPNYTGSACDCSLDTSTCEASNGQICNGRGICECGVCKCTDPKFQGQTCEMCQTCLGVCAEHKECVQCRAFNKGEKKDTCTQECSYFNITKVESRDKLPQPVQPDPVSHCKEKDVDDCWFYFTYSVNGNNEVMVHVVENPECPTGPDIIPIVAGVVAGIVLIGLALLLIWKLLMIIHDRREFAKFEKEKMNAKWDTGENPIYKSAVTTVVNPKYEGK", "lysine labeling ratio R10:1": "1.83 (active)"}, {"target": "ALDOA (lysine site: K111) (UniProt P04075)", "lysine labeling ratio R10:1": "4.71 (inactive)"}, {"target": "VASN (lysine site: K154) (UniProt Q6EMK4)", "lysine labeling ratio R10:1": "1.64 (active)"}, {"target": "L1CAM (lysine site: K378) (UniProt P32004)", "lysine labeling ratio R10:1": "14 (inactive)"}, {"target": "ANXA2 (lysine site: K279) (UniProt P07355)", "sequence (P07355 whole entry)": "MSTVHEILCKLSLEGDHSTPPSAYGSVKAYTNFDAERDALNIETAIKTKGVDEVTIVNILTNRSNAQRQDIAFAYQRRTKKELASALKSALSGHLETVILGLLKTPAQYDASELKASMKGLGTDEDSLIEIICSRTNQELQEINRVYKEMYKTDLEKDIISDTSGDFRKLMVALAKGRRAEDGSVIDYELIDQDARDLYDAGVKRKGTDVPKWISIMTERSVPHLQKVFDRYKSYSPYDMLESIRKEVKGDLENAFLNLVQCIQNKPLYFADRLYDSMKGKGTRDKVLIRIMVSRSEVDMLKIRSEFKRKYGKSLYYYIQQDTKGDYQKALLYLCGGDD", "lysine labeling ratio R10:1": "5.78 (inactive)"}, {"target": "SPTAN1 (lysine site: K2052) (UniProt Q13813)", "lysine labeling ratio R10:1": "3.09 (inactive)"}, {"target": "LAMA5 (lysine site: K1940) (UniProt O15230)", "lysine labeling ratio R10:1": "1.65 (active)"}, {"target": "MYH9 (lysine site: K910) (UniProt P35579)", "lysine labeling ratio R10:1": "4.64 (inactive)"}, {"target": "SDF4 (lysine site: K121) (UniProt Q9BRK5)", "lysine labeling ratio R10:1": "1.36 (active)"}, {"target": "ACTN4 (lysine site: K632) (UniProt O43707)", "lysine labeling ratio R10:1": "4.35 (inactive)"}, {"target": "FOLR1 (lysine site: K97) (UniProt P15328)", "sequence (P15328 whole entry, looked up)": "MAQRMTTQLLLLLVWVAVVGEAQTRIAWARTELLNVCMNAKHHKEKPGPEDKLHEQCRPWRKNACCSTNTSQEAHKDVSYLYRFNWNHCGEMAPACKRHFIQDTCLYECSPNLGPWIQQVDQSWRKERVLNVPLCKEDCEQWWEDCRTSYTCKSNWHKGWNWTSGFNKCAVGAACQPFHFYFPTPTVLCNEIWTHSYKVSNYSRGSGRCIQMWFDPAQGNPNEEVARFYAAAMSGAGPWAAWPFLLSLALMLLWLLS", "lysine labeling ratio R10:1": "4.12 (inactive)"}, {"target": "CD109 (lysine site: K952) (UniProt Q6YHK3)", "sequence (Q6YHK3 whole entry)": "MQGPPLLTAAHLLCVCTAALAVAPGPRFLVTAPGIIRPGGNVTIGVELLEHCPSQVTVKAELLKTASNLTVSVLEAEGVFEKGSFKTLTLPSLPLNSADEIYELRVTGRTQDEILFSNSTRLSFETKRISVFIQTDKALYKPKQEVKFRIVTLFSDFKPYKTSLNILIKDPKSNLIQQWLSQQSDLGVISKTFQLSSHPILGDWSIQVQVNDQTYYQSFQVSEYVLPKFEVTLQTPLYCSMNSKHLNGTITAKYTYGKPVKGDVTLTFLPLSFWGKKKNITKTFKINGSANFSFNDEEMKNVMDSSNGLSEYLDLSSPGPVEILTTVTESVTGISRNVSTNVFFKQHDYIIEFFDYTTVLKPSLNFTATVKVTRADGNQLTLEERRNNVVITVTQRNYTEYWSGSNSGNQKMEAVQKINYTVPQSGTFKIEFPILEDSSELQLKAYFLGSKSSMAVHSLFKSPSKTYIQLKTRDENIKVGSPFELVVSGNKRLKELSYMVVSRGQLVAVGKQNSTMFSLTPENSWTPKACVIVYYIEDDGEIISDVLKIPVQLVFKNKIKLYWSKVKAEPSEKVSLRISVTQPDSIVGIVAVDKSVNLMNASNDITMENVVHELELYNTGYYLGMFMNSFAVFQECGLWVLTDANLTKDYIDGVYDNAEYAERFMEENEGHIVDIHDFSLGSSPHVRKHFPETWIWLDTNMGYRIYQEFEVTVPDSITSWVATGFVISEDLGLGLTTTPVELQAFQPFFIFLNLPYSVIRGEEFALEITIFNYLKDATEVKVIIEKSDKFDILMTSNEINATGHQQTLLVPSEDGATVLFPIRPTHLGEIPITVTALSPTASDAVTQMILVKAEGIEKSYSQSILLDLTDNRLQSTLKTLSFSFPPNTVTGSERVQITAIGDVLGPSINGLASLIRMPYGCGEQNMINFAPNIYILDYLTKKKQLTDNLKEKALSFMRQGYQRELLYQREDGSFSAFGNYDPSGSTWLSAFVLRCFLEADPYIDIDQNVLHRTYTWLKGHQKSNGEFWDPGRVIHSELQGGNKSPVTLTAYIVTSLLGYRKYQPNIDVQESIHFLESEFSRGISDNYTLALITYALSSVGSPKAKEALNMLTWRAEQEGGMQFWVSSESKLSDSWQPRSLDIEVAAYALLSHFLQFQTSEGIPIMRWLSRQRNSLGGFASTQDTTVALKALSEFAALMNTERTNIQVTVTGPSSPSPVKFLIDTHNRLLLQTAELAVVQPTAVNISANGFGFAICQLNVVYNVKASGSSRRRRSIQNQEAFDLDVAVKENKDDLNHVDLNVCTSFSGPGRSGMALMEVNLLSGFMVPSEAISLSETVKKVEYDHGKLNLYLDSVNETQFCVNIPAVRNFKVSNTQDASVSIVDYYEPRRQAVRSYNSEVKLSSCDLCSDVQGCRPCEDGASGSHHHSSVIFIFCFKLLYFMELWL", "lysine labeling ratio R10:1": "0.643 (active)"}, {"target": "WNT5A (lysine site: K283) (UniProt P41221)", "lysine labeling ratio R10:1": "3.04 (inactive)"}, {"target": "FRAS1 (lysine site: K3209) (UniProt Q86XX4)", "lysine labeling ratio R10:1": "2.67 (inactive)"}, {"target": "TAGLN2 (lysine site: K154) (UniProt P37802)", "lysine labeling ratio R10:1": "1.43 (active)"}, {"target": "GAPDH (lysine site: K117) (UniProt P04406)", "lysine labeling ratio R10:1": "3.17 (inactive)"}, {"target": "EZR (lysine site: K400) (UniProt P15311)", "lysine labeling ratio R10:1": "6.03 (inactive)"}, {"target": "UniProt P55285 (lysine site: K276)", "sequence (P55285 whole entry)": "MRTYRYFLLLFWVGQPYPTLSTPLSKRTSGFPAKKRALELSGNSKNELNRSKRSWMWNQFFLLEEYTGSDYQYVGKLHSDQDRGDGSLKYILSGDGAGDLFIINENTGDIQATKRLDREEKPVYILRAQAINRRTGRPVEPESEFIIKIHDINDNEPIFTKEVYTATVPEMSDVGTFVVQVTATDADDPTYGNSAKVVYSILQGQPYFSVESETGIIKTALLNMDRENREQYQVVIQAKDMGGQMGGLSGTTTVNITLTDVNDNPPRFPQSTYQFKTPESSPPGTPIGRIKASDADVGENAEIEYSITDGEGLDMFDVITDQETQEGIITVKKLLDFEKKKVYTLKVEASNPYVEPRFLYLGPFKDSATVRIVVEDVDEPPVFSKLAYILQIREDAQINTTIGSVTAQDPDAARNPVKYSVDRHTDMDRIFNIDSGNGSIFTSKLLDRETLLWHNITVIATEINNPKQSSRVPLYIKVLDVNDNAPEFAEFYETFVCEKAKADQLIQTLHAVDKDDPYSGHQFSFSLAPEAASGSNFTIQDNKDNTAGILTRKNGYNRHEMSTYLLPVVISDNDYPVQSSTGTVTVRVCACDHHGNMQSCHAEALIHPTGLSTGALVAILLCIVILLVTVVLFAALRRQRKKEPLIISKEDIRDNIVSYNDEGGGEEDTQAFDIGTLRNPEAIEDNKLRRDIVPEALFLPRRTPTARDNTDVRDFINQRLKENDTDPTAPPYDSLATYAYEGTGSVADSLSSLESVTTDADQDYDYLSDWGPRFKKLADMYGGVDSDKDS", "lysine labeling ratio R10:1": "1.67 (active)"}, {"target": "UniProt P78333 (lysine site: K385)", "lysine labeling ratio R10:1": "2.8 (inactive)"}]}]}
